Here are results for eight molecules from PubChem BioAssay (NCI).

Holding throughout (test): NCI-60 one-dose screen, 48 h (100 = growth as untreated, 0 = no growth, -100 = all killed)
Holding throughout (details): 10 µM unless noted

The subject of assay [1] is HCT-15 colon.
Assay [2] has as its system HT29 colon.
For assay [3], the system named is SNB-75 CNS.
In assay [4] the test system is SNB-19 CNS.
Assay [5] relates to U251 CNS.
The test system of assay [6] is PC-3 prostate.
Assay [7] deals with SK-MEL-5 melanoma.
The test system of assay [8] is UACC-62 melanoma.
Assay [9] deals with LOX IMVI melanoma.
The test system of assay [10] is SK-MEL-28 melanoma.
In assay [11] the test system is SK-MEL-2 melanoma.
Assay [12] concerns SN12C renal.
Assay [13] has as its system UO-31 renal.
The subject of assay [14] is TK-10 renal.
The test system of assay [15] is ACHN renal.
The test system of assay [16] is CAKI-1 renal.
Assay [17] concerns A498 renal.
Assay [18] concerns CCRF-CEM leukemia.
Assay [19] concerns MOLT-4 leukemia.
The subject of assay [20] is EKVX NSCLC.

The panel holds about 83,000 compounds, 20% with a hit somewhere; the sample as a whole holds those more often.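 Cells were grown in 96-well plates and exposed to the test compound at a single concentration for 48 hours; results are reported as percent growth, with values below 10 considered active.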 A number with no mark means an inactive call. Calls of active or inactive are those of the source.

For `Brc1ccccc1Nc1ccc2nnc(-c3ccncc3)n2n1`, the growth in assay [1] was 80.6%; in assay [2] it was 109%; in assay [3], 93.9%; in [4] it was 100%; in [5], 102%; in assay [6], 102%. For the same molecule, the growth in [7] is 104%; in assay [8], 108%; in assay [9], 92.5%; in assay [10], 99%; in assay [11] it was 98%; in assay [12], 101%. Also, the growth in assay [13] is 82.1%; in [14] it was 114%; in assay [15], 97%; in assay [16] it was 87.1%; in [17] it was 101%; in assay [18], 85%. Further, the growth in assay [19] is 92.6%.

In the case of `O=C1c2[nH]cc(CN[C@@H]3CCCN3)c2C(=O)c2c1c(O)c1ccccc1c2O`, the growth in assay [1] is -38.9% (active); in assay [2] it was -98.4% (active); in assay [3], -71.6% (active); in [4], -84.9% (active); in [5], -98.9% (active); in assay [6] it was -95.1% (active). Further, the growth in [7] was -89.8% (active); in [8] it was -100% (active); in assay [9], -93% (active); in assay [10] it was -100% (active); in assay [11], -17.3% (active); in [12] it was -32% (active). The growth was -31.1% (active) in [13]; -89.3% (active) in [14]; -92.8% (active) in [15]; -18.4% (active) in [16]; 38.1% in [17]; -85.6% (active) in assay [18]. For the same molecule, the growth in assay [19] is -84.7% (active).

For `Cc1cc(=O)oc2c1ccc1oc(C(=O)c3ccccc3)c(C)c12`, the growth in assay [1] was 64%; in [2] it was 51.8%; in [3], 103%; in [4], 103%; in [5], 83.9%; in [6], 86.4%. Also, the growth in assay [7] is 84.3%; in assay [8], 80.8%; in assay [9], 80.5%; in [10], 105%; in assay [11] it was 104%; in [12], 71%. Also, the growth was 100% in assay [13]; 113% in [14]; 76.9% in assay [15]; 77.1% in assay [16]; 82.8% in [17]; 69.1% in [18]. In assay [19], the growth was 76.8%.

For the molecule `CCN(CC)CCCNc1ccc(C)c2sc3ccccc3c(=O)c12`, the growth in assay [1] is -13.3% (active); in assay [2], -24.2% (active); in assay [3], 47.1%; in assay [4], 46.7%; in assay [5] it was 15.4%; in [6] it was 22.7%. Moreover, the growth is -99.4% (active) in assay [7]; -49.2% (active) in [8]; -93.4% (active) in assay [9]; -80% (active) in assay [10]; 94% in assay [11]; 87.9% in assay [20]. The growth in assay [12] was 40.5%; in [13], 44.7%; in [15], 20.9%; in assay [16], 64.6%; in assay [18], 21.8%; in [19] it was 15.3%.

Consider `COc1ccc(S(=O)(=O)c2ccc(C(N)=O)cc2)cc1NC(=O)c1[nH]c(C)c2c1CCCCC2=O`, for which the growth in assay [1] is 99.6%; in assay [2] it was 32.6%; in assay [3], -13.8% (active); in assay [4], 60.2%; in [5], 38.6%; in [6] it was 68%. The growth in assay [7] is 48.5%; in [8], 17%; in assay [9] it was 32%; in assay [10], 67.5%; in assay [11] it was 74.1%; in assay [20] it was 75%. Also, the growth is 78.5% in assay [13]; 81.1% in [14]; 101% in assay [15]; 93.4% in assay [16]; 11.1% in assay [17]; 49.4% in [19].

Turning to `COc1ccc(/C=N/OCC(O)CN2CCC(O)CC2)cc1OC1CCCC1` (stereo not drawn), the growth in assay [1] was 109%; in assay [2], 104%; in assay [3], 80%; in assay [4], 95.9%; in [5] it was 103%; in assay [6], 94.7%. The growth in [7] was 98.8%; in assay [8], 103%; in assay [9] it was 105%; in [10], 105%; in assay [11] it was 105%; in assay [12] it was 103%. In addition, the growth was 88.6% in assay [13]; 106% in assay [14]; 104% in assay [15]; 95.4% in [16]; 113% in assay [18]; 106% in [19].

For the molecule `CCCCCn1c(=N)n(CC(O)COc2cccc(C)c2)c2ccccc21` (stereo not drawn), the growth in assay [1] is 11.1%; in assay [2], 72.7%; in assay [3] it was 2.13% (active); in assay [4], 20%; in assay [5], 1.64% (active); in assay [6], 7.46% (active). Moreover, the growth is -73.3% (active) in assay [7]; 25.7% in assay [8]; 13.7% in assay [9]; 31.2% in assay [10]; -34.1% (active) in assay [11]; 12% in [12]. The growth was 0.645% (active) in [13]; 21.4% in [14]; 10.7% in assay [15]; 7.06% (active) in assay [16]; -3.77% (active) in assay [17]; 8.45% (active) in assay [18]. The growth in assay [19] was 1.95% (active).

As to `COc1ccc(-c2[nH]ncc2Nc2cc(OC)c(OC)c(OC)c2)cc1`, the growth is 32.2% in assay [1]; 26.2% in assay [2]; 44.6% in assay [3]; 34.6% in assay [4]; 31.1% in [5]; 33.6% in assay [6]. Moreover, the growth was -11.3% (active) in assay [7]; 27.4% in assay [8]; 46.1% in assay [9]; 67.2% in [10]; 66.4% in assay [11]; 49.4% in assay [20]. For the same molecule, the growth was 46.8% in assay [13]; 62% in [14]; 55.7% in assay [15]; 36.1% in assay [16]; 48.7% in [17]; 72.6% in assay [19].
